Results filed as inconclusive are left out. Activity calls are given as the source filed them. The call rests on the fitted dose curve; in most records, active means well fitted curve in the direction sought with a large enough effect; inconclusive means small, poorly fitted or top-dose-only effect, or another doubt; inactive means no such curve, though single readings can be large; an effect the other way counts as inactive or inconclusive.
Columns and labels:
[1] = qHTS of pediatric cancer cell lines to identify multiple opportunities for drug repurposing: Confirmatory screen for A673 cells (AID 1347110); further: nearly all actives have a fitted effect of over 65% in size
Outline: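 Cells plated at 500-1,000/well were treated five hours later with multi-point dilutions up to 46 µM final. After two days, CellTiter-Glo was added and luminescence read.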

[2] = qHTS of pediatric cancer cell lines to identify multiple opportunities for drug repurposing: Confirmatory screen for SK-N-MC cells (AID 1347111);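 further: cells exposed to compound for 48 h before the readout; nearly all actives have a fitted effect of over 70% in size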
Outline: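 SK-N-MC cells at 500-1,000 cells/well in growth media were pre-incubated 5 h, then exposed to compounds at 11-point dilutions for 48 h at 37 degrees C, 5% CO2. Viability was read as CellTiter-Glo luminescence.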

[3] = qHTS of pediatric cancer cell lines to identify multiple opportunities for drug repurposing: Confirmatory screen for DAOY cells (AID 1347114); further: nearly all actives have a fitted effect of over 65% in size
Outline: (§1)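 Viability measured as metabolically active cells via CellTiter-Glo luminescence following 48 hours of compound exposure, 11-point dilutions in confirmatory testing. 500-1,000 cells/well plated 5 hours before dosing; controls were DMSO and 2.3 µM bortezomib.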

[4] = qHTS of pediatric cancer cell lines to identify multiple opportunities for drug repurposing: Confirmatory screen for BT-37 cells (AID 1347117); further: nearly all actives have a fitted effect of over 55% in size
Outline: (§2)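 Viability after 48 h compound treatment at 37C, 500-1,000 cells/well, read as ATP luminescence with CellTiter-Glo. Primary screens used 11-point (MIPE, 0.78 nM-46 µM) or 8-point (NPC, 0.59 nM-46 µM) final concentrations; follow-up screens used 11-point dilutions.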

[5] = qHTS of pediatric cancer cell lines to identify multiple opportunities for drug repurposing: Confirmatory screen for TC32 cells (AID 1347118); further: nearly all actives have a fitted effect of over 65% in size
Outline: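 qHTS, TC32, 48 h drug treatment, CellTiter-Glo luminescence as a proxy for metabolically active cells; primary top concentration 46 µM (MIPE 11-pt, NPC 8-pt); confirmatory 11-pt.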

[6] = qHTS of pediatric cancer cell lines to identify multiple opportunities for drug repurposing: Confirmatory screen for MG 63 (6-TG R) cells (AID 1347119); further: nearly all actives have a fitted effect of over 55% in size
Outline: as §2

[7] = qHTS of pediatric cancer cell lines to identify multiple opportunities for drug repurposing: Confirmatory screen for U-2 OS cells (AID 1347122); further: nearly all actives have a fitted effect of over 65% in size
Outline: as §2

[8] = qHTS of pediatric cancer cell lines to identify multiple opportunities for drug repurposing: Confirmatory screen for Rh41 cells (AID 1347123);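 further: 48 h compound exposure; nearly all actives have a fitted effect of over 60% in size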
Outline: as §2

[9] = qHTS of pediatric cancer cell lines to identify multiple opportunities for drug repurposing: Confirmatory screen for Saos-2 cells (AID 1347127); further: nearly all actives have a fitted effect of over 60% in size
Outline: as §2

[10] = qHTS of pediatric cancer cell lines to identify multiple opportunities for drug repurposing: Confirmatory screen for NB1643 cells (AID 1347109); further: nearly all actives have a fitted effect of over 45% in size
Outline: as §2

[11] = qHTS of pediatric cancer cell lines to identify multiple opportunities for drug repurposing: Confirmatory screen for BT-12 cells (AID 1347112); further: nearly all actives have a fitted effect of over 55% in size
Outline: as §2

[12] = qHTS of pediatric cancer cell lines to identify multiple opportunities for drug repurposing: Confirmatory screen for LAN-5 cells (AID 1347113); further: nearly all actives have a fitted effect of over 65% in size
Outline: as §2

[13] = qHTS of pediatric cancer cell lines to identify multiple opportunities for drug repurposing: Confirmatory screen for SJ-GBM2 cells (AID 1347116); further: nearly all actives have a fitted effect of over 60% in size
Outline: as §1

[14] = qHTS of pediatric cancer cell lines to identify multiple opportunities for drug repurposing: Confirmatory screen for control Hh wild type fibroblast cells (AID 1347121); further: nearly all actives have a fitted effect of over 70% in size
Outline: as §2

[15] = qHTS of pediatric cancer cell lines to identify multiple opportunities for drug repurposing: Confirmatory screen for RD cells (AID 1347124)
Outline: as §2

[16] = qHTS of pediatric cancer cell lines to identify multiple opportunities for drug repurposing: Confirmatory screen for NB-EBc1 cells (AID 1347115); further: nearly all actives have a fitted effect of over 45% in size
Outline: as §2

[17] = biological target: N-terminal Xaa-Pro-Lys N-methyltransferase 1 (Homo sapiens) (UniProt Q9BV86); experiment: qHTS Assay for Inhibitors of N-terminal methyltransferase 1 (NTMT1): LOPAC validation of the NTMT1 SAHH-coupled ThioGlo3 Assay (AID 1347143);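 further: SAH from peptide methylation measured as thiol fluorescence via SAHH coupling and ThioGlo3; nearly all actives have a fitted effect of over 70% in size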
Sequence of N-terminal Xaa-Pro-Lys N-methyltransferase 1 (Homo sapiens) (Q9BV86 whole entry, looked up): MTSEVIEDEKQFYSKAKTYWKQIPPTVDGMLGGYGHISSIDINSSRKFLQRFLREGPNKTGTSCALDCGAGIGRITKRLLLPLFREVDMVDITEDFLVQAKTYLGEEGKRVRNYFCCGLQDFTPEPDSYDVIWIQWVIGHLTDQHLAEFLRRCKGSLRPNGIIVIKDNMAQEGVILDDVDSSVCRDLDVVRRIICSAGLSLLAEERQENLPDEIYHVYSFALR
Outline: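 Steps: dispense 125nM NTMT1; pin-transfer test compounds at several concentrations, with 1uM RCC1-6 peptide as control; incubate 1 min; start with reagent holding 100uM SAM, 10uM SAHH, 15uM ThioGlo3; read at 0 and 30 min.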
Potency means the concentration at half of the fitted maximal effect.

CC(=Cc1csc(C)n1)[C@@H]1C[C@H]2O[C@]2(C)CCC[C@H](C)[C@@H](O)[C@@H](C)C(=O)C(C)(C)[C@@H](O)CC(=O)O1
Potency [1]: 7.4 nM (active) | Potency [2]: 5.9 nM (active) | Potency [3]: 11.7 nM (active) | Potency [4]: 5.2 nM (active) | Potency [5]: 3.7 nM (active) | Potency [6]: 3.3 nM (active) | Potency [7]: 26.1 nM (active) | Potency [8]: 10.4 nM (active) | Potency [9]: 13.1 nM (active)

C[C@@]12OC(=O)[C@]1([C@@H](O)[C@@H]1C=CCCC1)NC(=O)[C@H]2CCCl
Potency [10]: 1040 nM (active) | Potency [1]: 585 nM (active) | Potency [11]: 2930 nM (active) | Potency [12]: 737 nM (active) | Potency [3]: 657 nM (active) | Potency [13]: 737 nM (active) | Potency [6]: 293 nM (active) | Potency [14]: 4140 nM (active) | Potency [7]: 329 nM (active) | Potency [8]: 329 nM (active) | Potency [15]: 737 nM (active) | Potency [9]: 1170 nM (active)

CC[C@@]1(O)C(=O)OCc2c1cc1n(c2=O)Cc2cc3ccccc3nc2-1
Potency [10]: 131 nM (active) | Potency [1]: 46.5 nM (active) | Potency [2]: 29.3 nM (active) | Potency [11]: 827 nM (active) | Potency [12]: 58.5 nM (active) | Potency [3]: 4650 nM (active) | Potency [16]: 65.7 nM (active) | Potency [13]: 104 nM (active) | Potency [4]: 36.9 nM (active) | Potency [5]: 18.5 nM (active) | Potency [6]: 73.7 nM (active) | Potency [7]: 1040 nM (active) | Potency [8]: 369 nM (active) | Potency [15]: 465 nM (active) | Potency [9]: 104 nM (active) | Potency [17]: 3550 nM (active)

CCCCCC[C@H]1C(=O)O[C@H](C)[C@H](NC(=O)c2cccc(NC=O)c2O)C(=O)O[C@@H](C)[C@@H]1OC(=O)CC(C)C
Potency [1]: 13100 nM (active) | Potency [2]: 46.5 nM (active) | Potency [12]: 5850 nM (active) | Potency [16]: 14.7 nM (active) | Potency [5]: 117 nM (active) | Potency [6]: 13.1 nM (active) | Potency [14]: 16.5 nM (active)

O=C(Nc1ccncc1)C(=O)c1cn(Cc2ccc(Cl)cc2)c2ccccc12
Potency [10]: 465 nM (active) | Potency [1]: 414 nM (active) | Potency [2]: 329 nM (active) | Potency [3]: 293 nM (active) | Potency [4]: 827 nM (active) | Potency [5]: 233 nM (active) | Potency [6]: 369 nM (active) | Potency [7]: 465 nM (active) | Potency [8]: 465 nM (active) | Potency [15]: 414 nM (active) | Potency [9]: 585 nM (active)

C=CCON=C(C[C@H]1O[C@@H]2O[C@]3(C)CC[C@@H]4[C@H](C)CC[C@@H]([C@H]1C)[C@@]24OO3)[C@H]1O[C@@H]2O[C@]3(C)CC[C@H]4[C@H](C)CC[C@@H]([C@@H]1C)[C@@]24OO3
Potency [10]: 414 nM (active) | Potency [2]: 147 nM (active) | Potency [11]: 261 nM (active) | Potency [12]: 522 nM (active) | Potency [3]: 1850 nM (active) | Potency [4]: 147 nM (active) | Potency [8]: 52.2 nM (active)

COc1cc2cc(c1Cl)N(C)C(=O)C[C@H](OC(=O)C(C)C)[C@]1(C)O[C@H]1[C@H](C)[C@@H]1C[C@@](O)(NC(=O)O1)[C@H](OC)C=CC=C(C)C2
Potency [10]: 65700 nM (active) | Potency [1]: 1 nM (active) | Potency [2]: 1.3 nM (active) | Potency [11]: 1.6 nM (active) | Potency [12]: 1170 nM (active) | Potency [3]: 3.7 nM (active) | Potency [4]: 1 nM (active) | Potency [5]: 0.4 nM (active) | Potency [6]: 1 nM (active) | Potency [14]: inactive | Potency [9]: 26100 nM (active)

C[C@]12Cc3cn[nH]c3C[C@@H]1CC[C@@H]1[C@H]2CC[C@@]2(C)[C@H]1CC[C@]2(C)O
Potency [10]: inactive | Potency [1]: inactive | Potency [16]: inactive | Potency [13]: inactive | Potency [6]: inactive | Potency [14]: inactive | Potency [7]: inactive | Potency [8]: inactive

CC=C(C)C(=O)O[C@H]1C(C)=C2[C@@H]3OC(=O)[C@@](C)(O)[C@@]3(O)[C@@H](OC(=O)CCC)C[C@](C)(OC(C)=O)[C@@H]2[C@@H]1OC(=O)CCCCCCC
Potency [10]: inactive | Potency [1]: inactive | Potency [2]: inactive | Potency [3]: inactive | Potency [16]: inactive | Potency [4]: inactive | Potency [5]: inactive | Potency [6]: inactive | Potency [14]: inactive | Potency [7]: inactive | Potency [8]: inactive | Potency [15]: inactive

C[C@H]1CCCC=CC2C[C@H](O)C[C@@H]2[C@H](O)C=CC(=O)O1 (stereo not given in full)
Potency [10]: 131 nM (active) | Potency [1]: 414 nM (active) | Potency [2]: 104 nM (active) | Potency [11]: 165 nM (active) | Potency [12]: 117 nM (active) | Potency [16]: 117 nM (active) | Potency [13]: 208 nM (active) | Potency [4]: 92.8 nM (active) | Potency [5]: 117 nM (active) | Potency [7]: 208 nM (active) | Potency [8]: 827 nM (active) | Potency [15]: 329 nM (active)

CC(=Cc1csc(C)n1)[C@@H]1C[C@H]2O[C@@H]2CCC[C@H](C)[C@@H](O)[C@@H](C)C(=O)C(C)(C)[C@@H](O)CC(=O)O1
Potency [1]: 18.5 nM (active) | Potency [2]: 20.8 nM (active) | Potency [3]: 13.1 nM (active) | Potency [13]: 104 nM (active) | Potency [5]: 14.7 nM (active) | Potency [6]: 16.5 nM (active) | Potency [14]: inactive | Potency [8]: 36.9 nM (active) | Potency [15]: 46.5 nM (active) | Potency [9]: 29.3 nM (active)
